# Results reported in PubChem BioAssay AID1117294 (Broad Institute, 2014).
# Values without a mark were called inactive.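 Rule for the calls: active = Lowers HeLa cell ATP signal, with fitted half-maximal potency at most twice the top tested dose in every run; inconclusive = runs disagree, or fits flat mid-range or poor; inactive = every run inactive, including signal rising.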
# Experiment: cervical carcinoma cell viability loss – CellTiter-Glo luminescence, dry powder, set 3, cytotoxicity control, dose response (AID 1117294)
# Conditions: HeLa viability, ATP luminescence (CellTiter-Glo), 72 h
compound,measurement,setting,value
COc1ccc(C(=O)O)cc1S(=O)(=O)Nc1cccc(N2CCCCC2)c1C(F)(F)F,max activity,,15.2%
O=S(=O)(O)c1ccc(N2N=C(c3ccccc3)CC2c2ccccc2)cc1 (stereo not drawn),max activity,at 0.0015 µM,-32.4%
COc1ccc(C(=O)O)cc1S(=O)(=O)Nc1cc(C(F)(F)F)ccc1N1CCOCC1,max activity,at 0.003 µM,-16.9%
COc1ccc(C(=O)O)cc1S(=O)(=O)Nc1cc(C(F)(F)F)ccc1N1CCCCC1,max activity,at 0.0235 µM,-13.4%
same,max activity,at 12 µM,-15.9%
COc1ccc(C(=O)O)cc1S(=O)(=O)Nc1cc(C(F)(F)F)ccc1N(C)C,max activity,at 6 µM,-19%
COc1ccc(C(=O)O)cc1S(=O)(=O)N1CCN(c2ccc(C(F)(F)F)cc2N)CC1,max activity,at 12 µM,-20.1%
COc1ccc(C(=O)Nc2cccc(C(F)(F)F)c2)cc1S(=O)(=O)O,max activity,at 26 µM,-20.5%
